From PubChem BioAssay (NCATS)
Inconclusive results are not listed. Calls of active or inactive are those of the source. Unless noted, calls come from the whole dose curve; as a rule, active = well fitted curve in the direction sought with a large enough effect; inconclusive = small, poorly fitted or top-dose-only effect, or another doubt; inactive = no such curve, though single readings can be large; an effect the other way counts as inactive or inconclusive.

Experiments:
[1] = target: Pyruvate kinase (Leishmania mexicana) (UniProt Q27686); test: qHTS Validation Assay for Inhibitors of Leishmania Mexicana Pyruvate Kinase (AID 945); settings: purified L. mexicana pyruvate kinase, enzyme activity, E451W mutant enzyme; series mostly up to 57.5 µM
Sequence of Pyruvate kinase (Leishmania mexicana) (Q27686 2-499 E452W): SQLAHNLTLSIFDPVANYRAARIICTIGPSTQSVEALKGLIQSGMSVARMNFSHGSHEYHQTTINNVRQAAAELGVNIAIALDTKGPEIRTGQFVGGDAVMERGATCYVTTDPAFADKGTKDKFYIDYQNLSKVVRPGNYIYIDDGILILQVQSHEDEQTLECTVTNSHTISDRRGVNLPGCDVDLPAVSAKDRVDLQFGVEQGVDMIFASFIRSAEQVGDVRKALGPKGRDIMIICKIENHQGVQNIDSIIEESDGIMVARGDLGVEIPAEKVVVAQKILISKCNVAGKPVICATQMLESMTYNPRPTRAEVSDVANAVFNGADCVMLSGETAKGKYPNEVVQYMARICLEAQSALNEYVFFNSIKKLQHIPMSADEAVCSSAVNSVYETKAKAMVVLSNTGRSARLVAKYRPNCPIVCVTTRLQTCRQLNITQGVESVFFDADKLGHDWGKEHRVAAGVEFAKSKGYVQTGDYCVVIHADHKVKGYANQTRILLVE
Procedure, shortened: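 LmPYK E451W 0.2 nM; 0.5 mM PEP, 0.1 mM ADP, 7 mM MgCl2, 50 mM KCl, imidazole pH 7.2, 0.01% Tween 20, 0.05% BSA; 1 h RT; PKLight luminescence; DMSO-normalized.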

[2] = target: Pyruvate kinase PKM (Homo sapiens) (UniProt P14618); test: qHTS Assay for Activators of Human Muscle Pyruvate Kinase (AID 954; active = well fitted curve in the direction sought with a large enough effect, not every such curve was filed as active); settings: purified human muscle pyruvate kinase, luciferase-coupled luminescence, 1 h; series mostly up to 57.5 µM
Sequence of Pyruvate kinase PKM (Homo sapiens) (P14618 whole entry, looked up): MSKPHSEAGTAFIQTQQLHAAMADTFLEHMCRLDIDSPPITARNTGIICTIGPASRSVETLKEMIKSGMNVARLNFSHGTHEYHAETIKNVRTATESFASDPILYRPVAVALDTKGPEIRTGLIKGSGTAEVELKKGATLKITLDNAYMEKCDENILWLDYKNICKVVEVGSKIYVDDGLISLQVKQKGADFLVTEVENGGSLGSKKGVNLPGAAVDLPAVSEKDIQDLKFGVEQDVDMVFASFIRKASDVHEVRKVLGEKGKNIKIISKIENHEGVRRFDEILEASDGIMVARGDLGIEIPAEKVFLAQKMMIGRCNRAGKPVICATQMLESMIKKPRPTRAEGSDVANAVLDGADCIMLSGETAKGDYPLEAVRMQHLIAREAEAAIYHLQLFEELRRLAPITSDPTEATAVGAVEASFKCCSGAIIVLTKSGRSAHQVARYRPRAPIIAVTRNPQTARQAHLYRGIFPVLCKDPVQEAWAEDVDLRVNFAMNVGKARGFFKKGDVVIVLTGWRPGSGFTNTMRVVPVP
Procedure, shortened: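 Human PKM2 activity is measured as ATP generation, detected by luciferase-coupled luminescence. The enzyme (0.1 nM) acts on 0.5 mM PEP and 0.1 mM ADP for 1 h at ambient temperature; data are normalized to uninhibited and full-inhibition wells.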

[3] = target: Alpha-galactosidase (Coffea arabica) (UniProt Q42656); test: Counterscreen for Glucocerebrosidase Inhibitors: qHTS Assay for Coffee Bean alpha-Galactosidase at pH 4.5 (AID 957); settings: purified coffee bean alpha-galactosidase, fluorogenic substrate; series mostly up to 76.9 µM
Sequence of Alpha-galactosidase (Coffea arabica) (Q42656 whole entry, looked up): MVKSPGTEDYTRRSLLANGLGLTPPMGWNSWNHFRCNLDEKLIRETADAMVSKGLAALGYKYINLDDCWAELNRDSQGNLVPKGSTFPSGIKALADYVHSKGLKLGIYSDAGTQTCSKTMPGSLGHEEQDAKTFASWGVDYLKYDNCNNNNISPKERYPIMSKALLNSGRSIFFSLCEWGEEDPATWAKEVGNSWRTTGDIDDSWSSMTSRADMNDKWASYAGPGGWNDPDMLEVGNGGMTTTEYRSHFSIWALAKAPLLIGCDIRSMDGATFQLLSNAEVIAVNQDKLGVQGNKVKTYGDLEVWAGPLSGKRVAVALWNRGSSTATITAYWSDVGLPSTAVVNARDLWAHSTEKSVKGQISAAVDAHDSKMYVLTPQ
Procedure, shortened: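 Coffee bean alpha-galactosidase 2 nM, substrate 4-MU-alpha-Gal 80 uM, pH 4.5 citrate/Tween-20, 20 min RT. Cpd titration 0.7 nM–77 uM. Stop pH 10, fluorescence 365/440 nm; Hill-equation AC50.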

[4] = MultiTox-Fluor Cytotoxicity Assay - LYMP1-001 - Dead Cells (AID 946); settings: LYMP1-001 lymphoblastoid cells, dead-cell protease fluorescence; series mostly up to 92.2 µM; note: potency is the fitted concentration of half-maximal effect
Procedure, shortened: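 Cytotoxicity as increased dead-cell protease fluorescence (bis-AAF-R110, 485/520 nm), read 60 min after MultiTox-Fluor reagent. Human lymphoblastoid line exposed 16 h; Hill-fitted AC50, with DMSO as 0% and 15 uM tetraoctylammonium bromide as 100%.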

[5] = MultiTox-Fluor Cytotoxicity Assay - LYMP1-002 - Live Cells (AID 955); settings: LYMP1-002 lymphoblastoid live-cell protease fluorescence viability; series mostly up to 46.1 µM
Procedure, shortened: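 Read-out is live-cell protease activity (cell-permeant GF-AFC substrate, fluorescence Ex/Em=405/510), where a decrease indicates acute toxicity. Human lymphoblastoid cells were treated 16 hours at 37 C in a concentration series, and AC50 values came from standard Hill modelling.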

[6] = Cell Viability - LYMP1-002 - Assay at 16 hr (AID 948); settings: LYMP1-002 lymphoblastoid cell viability; series mostly up to 92.2 µM
Procedure, shortened: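 ATP luminescence (CellTiter-Glo) was measured after 16 hr compound exposure at 37 C of 2500 lymphoblastoid LYMP1-002 cells per well. Concentration-response curves were fitted with the Hill equation to give AC50.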

[7] = MultiTox-Fluor Cytotoxicity Assay - LYMP1-003 - Live Cells (AID 962); settings: LYMP1-003 lymphoblastoid cells, MultiTox-Fluor live-cell protease fluorescence; series mostly up to 92.2 µM;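 note: cells exposed to compound for 16 hours at 37 °C; cytotoxic hits lower the live-cell protease signal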
Procedure, shortened: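 qHTS, 1536-well; 2500 cells/well LYMP1-003; 5 hr 37 C settle; cpd 16 hr 37 C; MultiTox-Fluor reagent 60 min RT; live-cell protease fluor. 405/510; Hill-fit AC50; tetraoctylammonium bromide pos. ctrl.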

[8] = MultiTox-Fluor Cytotoxicity Assay - LYMP1-001 - Live Cells (AID 947); settings: LYMP1-001 lymphoblastoid cells, live-cell protease fluorescence viability; series mostly up to 92.2 µM
Text: NIH Chemical Genomics Center [NCGC]
NIH Molecular Libraries Screening Centers Network [MLSCN]
National Institutes of Environmental Health Sciences [NIEHS]
National Toxicology Program [NTP]
We have developed a 1536-well cell-based assay for quantitative high throughput screening (qHTS) against a number of cell lines to determine in vitro cytotoxicity of small molecules. This particular assay uses a human lymphoblastoid cell line (LYMP1-001) purchased from Coriell Institute.
NCGC Assay Protocol Summary:
The MultiTox-Fluor Cytotoxicity Assay (Promega) is a homogeneous method to simultaneously measure the relative number of live and dead cells in culture by detecting changes in cell membrane integrity. There are two fluorogenic peptide substrates in the assay reagent. Viable cells are determined when the cell-permeant substrate (GF-AFC) enters the cell and is cleaved by protease from live cells resulting in liberated fluorophore. This live-cell protease activity restricted to viable cells is proportional to cell number. The dead cells are determined by using fluorogenic cell-impermeant peptide substrate (bis-AAF-R110) which cleaved by dead cell proteases leaking from damaged cell membrane.
Using the MultiTox-Fluor Cytotoxicity Assay, the relative number of live cells was measured in the lymphoblastoid cell line with complete culture medium following compound treatment for 16 hours. The assay was performed in opaque black Kalypsys 1536-well plates. In the screen, tetraoctylammonium bromide was used as positive control. Library compounds were measured for their ability to cause acute toxicity in the cell line, as reflected by a decrease in live cell protease activity, in a concentration-dependent manner. […] AC50 values were determined from concentration-response data modeled with the standard Hill equation.
qHTS protocol for MultiTox-Fluor Cytotoxicity assay
[Step] [Parameter] [Value] [Description]
1. Reagent; 5 uL; 2500 lymphoblastoid cells/well
2. Time; 5 hr; 37 C incubation
4. Controls; 23 nL; Tetraoctylammonium bromide 6.4pM to 92 uM
5. Time; 16 hr; 37 C incubation
6. Reagent; 5 uL; MuliTox-Fluor Assay reagent
7. Time; 60 min; Room Temperature
8. Detection; live-cell fluorescence (Ex/Em=405/510); EnVision plate reader
Keywords: cell viability, cytotoxicity, lymphoblastoid cell line, fluorescence, NTPHTS, NTPHTS_NCGC, NIEHS, EPA, DSSTox, MLSMR, MLSCN, NIH Roadmap, qHTS, NCGC

[9] = MultiTox-Fluor Cytotoxicity Assay - LYMP1-003 - Dead Cells (AID 961); settings: LYMP1-003 lymphoblastoid cells, dead-cell protease fluorescence; series mostly up to 92.2 µM; note: nearly all actives have a fitted effect of over 70% in size
Procedure, shortened: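 Dead-cell protease release, detected as bis-AAF-R110 fluorescence at 485/520 nm, was measured in LYMP1-003 cells after 16 h compound treatment at 37 C. AC50 values came from Hill-modeled qHTS curves normalized to DMSO (0%) and 15 uM tetraoctylammonium bromide (100%).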

Measured: Potency

c1ccc(C2CC2)c(OCC2=NCCN2)c1
inactive: [1] | [2] | [3]

Oc1cccc2cccnc12
inactive: [5]
active: [4] 39.8 µM

C[C@]12C/C(=C/O)C(=O)C[C@@H]1CC[C@@H]1[C@@H]2CC[C@@]2(C)[C@H]1CC[C@]2(C)O
inactive: [6] | [7]
active: [4] 50.1 µM

N#CC(C#N)=Cc1ccc(O)c(O)c1
inactive: [1] | [2] | [3]

NCC(O)c1ccc(O)cc1 (stereo not drawn)
not listed: [1] | [2] | [3]
inactive: all other assays above

Oc1ccccc1-c1ccccc1
not listed: [1] | [2] | [3]
inactive: all other assays above

CC(=O)[C@H]1CC[C@H]2[C@@H]3CC[C@H]4C[C@H](O)CC[C@]4(C)[C@H]3C(=O)C[C@]12C
inactive: [1] | [2] | [3]

CCCN1CCC[C@@H]2Cc3[nH]ncc3C[C@H]21
inactive: [1] | [2] | [3]

Cc1ccc(S(=O)(=O)N[C@@H](CCCCN)C(=O)CCl)cc1
inactive: [1] | [2] | [3]

COc1ccccc1N1CCNCC1
inactive: [1] | [2] | [3]

Cc1cccc(C)c1NC1=NCCCS1
inactive: [1] | [2] | [3]

CCOP(=S)(OCC)Oc1cc(C)nc(C(C)C)n1
not listed: [1] | [2] | [3]
inactive: all other assays above

Fc1ccc(C(OCCN2CCN(CCCc3ccccc3)CC2)c2ccc(F)cc2)cc1
inactive: [1] | [2] | [3]

c1ccc2c(c1)Nc1ccccc1S2
not listed: [1] | [2] | [3]
inactive: all other assays above
